# Measured values published in article PMC5540273 (PLoS ONE, 2017).
# Experiments:
# Conditions in all cases: concentration: 1 μM, replicates: in singlicate; n = 1
# PKAC-alpha = tested on: T1, PKAC-alpha
# T1 construct: gene PRKACA
# PKAC-beta = tested on: T2, PKAC-beta
# T2 construct: gene PRKACB
# PKMYT1 = tested on: PKMYT1
# PKN1 = tested on: PKN1
# PKN2 = tested on: PKN2
# PLK1 = tested on: PLK1
# PLK2 = tested on: PLK2
# PLK3 = tested on: PLK3
# PLK4 = tested on: PLK4
# PRKCD = tested on: PRKCD
# PRKCE = tested on: PRKCE
# PRKCH = tested on: PRKCH
# PRKCI = tested on: PRKCI
# PRKCQ = tested on: PRKCQ
# PRKD1 = tested on: PRKD1
# PRKD2 = tested on: PRKD2
# PRKD3 = tested on: PRKD3
# PRKG1 = tested on: PRKG1
# PRKG2 = tested on: PRKG2
# PRKR = tested on: T3, PRKR
# T3 construct: gene EIF2AK2
# 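Also: KINOMEscan kinase panel screen.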
SMILES,%Inh (PKAC-alpha),%Inh (PKAC-beta),%Inh (PKMYT1),%Inh (PKN1),%Inh (PKN2),%Inh (PLK1),%Inh (PLK2),%Inh (PLK3),%Inh (PLK4),%Inh (PRKCD),%Inh (PRKCE),%Inh (PRKCH),%Inh (PRKCI),%Inh (PRKCQ),%Inh (PRKD1),%Inh (PRKD2),%Inh (PRKD3),%Inh (PRKG1),%Inh (PRKG2),%Inh (PRKR)
CN(C)c1cc(-c2ccc3c(N)n[nH]c3c2)nc(N)n1 [GSK2219329],32%,0%,0%,0%,0%,0%,0%,0%,0%,0%,0%,14%,17%,0%,0%,0%,0%,1%,1%,5%
Cc1nnc(-c2ccc(C)c(-c3ccc(C(=O)O)cc3)c2)o1 [GW608005],0%,0%,0%,28%,0%,0%,0%,0%,0%,0%,0%,0%,0%,5%,0%,0%,19%,0%,0%,0%
Nc1ncnc2c1ncn2-c1cccc(F)c1 [SKF-97560],21%,0%,0%,4%,0%,34%,22%,25%,9%,1%,3%,0%,22%,20%,0%,10%,9%,0%,10%,0%
COc1ccc(-c2cc3c(C)nc(N)nc3n([C@H]3CC[C@H](O)CC3)c2=O)cn1,0%,0%,32%,0%,10%,0%,0%,0%,0%,0%,36%,0%,0%,0%,3%,0%,0%,0%,0%,0%
Cc1cc(Nc2nc(-c3cccc(C)n3)nc3ccccc23)ccn1 [GW872411],0%,0%,24%,0%,0%,0%,0%,1%,0%,8%,0%,0%,0%,0%,99.4%,99.9%,76%,14%,0%,0%
COc1ccc(-c2coc3ccc(-c4nnc(SCc5cccc(C#N)c5)o4)cc23)cc1,11%,0%,0%,32%,0%,0%,11%,12%,18%,12%,0%,0%,0%,31%,0%,23%,0%,0%,21%,0%
CCC(=O)c1c(-c2ccccc2)c2cc(Cl)ccc2c(=O)n1Cc1cc(S(C)(=O)=O)n(CC(F)F)n1,0%,0%,0%,0%,0%,0%,24%,13%,0%,9%,0%,6%,0%,8%,0%,0%,0%,0%,0%,0%
O=C(Nc1n[nH]c2nc(-c3ccccc3)c(Cl)cc12)C1CC1 [SB-734909],0%,0%,16%,45%,0%,24%,0%,13%,29%,2%,10%,0%,0%,0%,0%,35%,5%,6%,20%,0%
COc1cc(OC)cc(-c2cc3cnc(N)nc3nc2NC(=O)NC(C)(C)C)c1,0%,0%,0%,0%,22%,0%,0%,0%,0%,0%,51%,0%,2%,0%,0%,0%,0%,14%,0%,16%
CCC(=O)c1c(-c2ccccc2)c2cc(Cl)ccc2c(=O)n1Cc1cc(C(=O)NC2CC2)n(C)n1,0%,0%,5%,0%,0%,0%,2%,7%,10%,8%,20%,0%,0%,41%,0%,3%,0%,0%,0%,0%
